tim23-1 inh = inhibits growth of tim23-1 mutant yeast; S. cerevisiae tim23-1 growth, BacTiter-Glo luminescence, 24 h; inhibition, % at 20 µM; actives 1.3% (n = 330,000); AID 463212;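 active = growth inhibition of the mutant yeast at or above 50%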;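 note: temperature-sensitive mutant grown at 25 °C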
TIM10 inh = growth inhibitors of TIM10 yeast strain. inhibition, % at 10 µM. S. cerevisiae TIM10 strain growth, BacTiter-Glo luminescence, 24 h. actives 1.4% (n = 330,000);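 active = inhibition of 40% or more at the single tested concentration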;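 note: wild-type TIM10 isogenic control strain grown at permissive 25 °C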
tim10-1 inh = tim10-1 yeast growth inhibition; S. cerevisiae tim10-1 ts strain growth, BacTiter-Glo, 24 h; inhibition, % at 20 µM; actives 2.2% (n = 330,000); AID 463190;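 active = inhibition of at least 40%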;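 note: mutant grown at 25 °C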
PfHsp90 set2 = growth inhibition of yeast expressing Plasmodium Hsp90 | AID 504621 | inhibition, % at 9.4 µM | S. cerevisiae expressing PfHsp90, BacTiter-Glo ATP, 48 h; yeast lacking PDR1 and PDR3 efflux regulators | actives 0.32% (n = 310,000);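 active = every replicate shows inhibition above about 80%, whatever the replicate mean, limit read from the data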
NLRP3 yeast inh = inhibitors of NALP3 inflammasome in yeast. Yeast reconstituted NLRP3/ASC/caspase-1, beta-gal luminescence, 24 h. inhibition, % at 10 µM. actives 0.39% (n = 330,000). AID 2825;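 active = inhibition of 50% or more; inactive = inhibition below 50%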
TIM10 conf = confirmation of TIM10 yeast growth inhibitors | shares compounds with TIM10 inh | S. cerevisiae tim10 strain growth, BacTiter-Glo luminescence, 24 h | inhibition, % at 10 µM | actives 63% (n = 4,600) | AID 463215;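 active = inhibition of yeast growth at or above a set limit in either of two replicates at 10 µM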; note: this counterscreen used the strain with wild-type TIM10
A number is an active result. Rows were chosen to be rich in hits. Some 3.7% of all compounds tested hit in one or more screens of this group.

Screening CC1CC(NS(=O)(=O)c2cc3c4c(c2)CCN4C(=O)CC3)CC(C)(C)C1 (stereo not drawn) returned tim23-1 inh inactive, TIM10 inh inactive, tim10-1 inh inactive, PfHsp90 set2 inactive and NLRP3 yeast inh inactive.
Screening COc1cccc(-c2c(C(=O)O)cc(O)c3ccc(OC)cc23)c1 returned PfHsp90 set2 inactive.
`CCN(CC)S(=O)(=O)c1ccc(N/N=C/c2cc(OC)c(OC)cc2OC)nc1` gave tim23-1 inh inactive, TIM10 inh inactive, tim10-1 inh inactive, PfHsp90 set2 inactive and NLRP3 yeast inh inactive.
For CCOC(=O)N1CCN(C(=O)c2ccc3c(c2)sc2nc(-c4ccc(OC)cc4)cn23)CC1 the results were tim23-1 inh inactive, TIM10 inh 50, tim10-1 inh inactive, PfHsp90 set2 inactive, NLRP3 yeast inh inactive and TIM10 conf 44.
COC(=O)c1ccc(NC(=S)N2CCN(Cc3ccc(Cl)cc3)CC2)cc1 was read as tim23-1 inh inactive, TIM10 inh 49.3, tim10-1 inh inactive, PfHsp90 set2 inactive, NLRP3 yeast inh inactive and TIM10 conf 36.1.
For CCNc1nc(N)c(C(=O)c2ccc(Cl)s2)s1 the results were tim23-1 inh inactive, TIM10 inh 44, tim10-1 inh inactive, PfHsp90 set2 inactive, NLRP3 yeast inh inactive and TIM10 conf 41.
`CCCc1[nH]nc2c1C(c1cccc(OC)c1)C(C#N)=C(N)O2` (stereo not drawn) gave tim23-1 inh inactive, TIM10 inh inactive, tim10-1 inh inactive, PfHsp90 set2 inactive and NLRP3 yeast inh inactive.
For CCOc1ccc(S(=O)(=O)Nc2ccc(C(=O)NCCCN3CCOCC3)cc2)cc1 the results were tim23-1 inh inactive, TIM10 inh inactive, tim10-1 inh inactive, PfHsp90 set2 inactive and NLRP3 yeast inh inactive.
COc1ccc(S(=O)(=O)N2CCN(CCOc3ccccc3Cl)CC2)cc1OC was read as tim23-1 inh inactive, TIM10 inh 97, tim10-1 inh inactive, PfHsp90 set2 inactive, NLRP3 yeast inh inactive and TIM10 conf inactive.
Screening Cc1ccc(NC(NC(=O)c2cccs2)C(Cl)(Cl)Cl)cc1 (stereo not drawn) returned tim23-1 inh inactive, TIM10 inh 50, tim10-1 inh inactive, PfHsp90 set2 inactive, NLRP3 yeast inh inactive and TIM10 conf 38.
Screening CC(=O)c1cccc(NC(=O)CSC(=O)c2ccccc2)c1 returned tim23-1 inh inactive, TIM10 inh inactive, tim10-1 inh inactive and NLRP3 yeast inh inactive.
CCOC(=O)c1cccc(NC(=O)CSc2nnc(COc3ccc(Cl)cc3)o2)c1 was read as tim23-1 inh inactive, TIM10 inh inactive, tim10-1 inh inactive and NLRP3 yeast inh inactive.
Screening O=C(CC1(O)C(=O)Nc2ccccc21)c1cccc(-n2cccc2)c1 (stereo not drawn) returned tim23-1 inh inactive, TIM10 inh inactive, tim10-1 inh inactive, PfHsp90 set2 inactive and NLRP3 yeast inh inactive.
For Cc1cc2nc(C)n3c4ccccc4nc3n2n1 the results were tim23-1 inh inactive, TIM10 inh 59, tim10-1 inh inactive, PfHsp90 set2 inactive, NLRP3 yeast inh inactive and TIM10 conf 45.
For COc1ccc2oc(=O)c(-c3nnc(N)s3)cc2c1 the results were tim23-1 inh inactive, TIM10 inh 62, tim10-1 inh inactive, PfHsp90 set2 inactive, NLRP3 yeast inh inactive and TIM10 conf 60.
For CCOC(=O)c1ccc(NC(=O)c2c(N)n(Cc3ccccc3)c(=O)[nH]c2=O)cc1 the results were tim23-1 inh inactive, TIM10 inh 98, tim10-1 inh inactive, PfHsp90 set2 inactive, NLRP3 yeast inh inactive and TIM10 conf inactive.
Screening CCOC(=O)c1sc(-c2ccccn2)nc1C returned tim23-1 inh inactive, TIM10 inh inactive, tim10-1 inh inactive, PfHsp90 set2 inactive and NLRP3 yeast inh inactive.
`COC(=O)c1ccc2[nH]c3c(c2c1)CC(C)CC3` (stereo not drawn) gave tim23-1 inh inactive, TIM10 inh inactive, tim10-1 inh inactive, PfHsp90 set2 inactive and NLRP3 yeast inh inactive.
N#CC1=C2SCCN2C(=O)C(C#N)C12CCCCC2 (stereo not drawn) was read as tim23-1 inh inactive, TIM10 inh inactive, tim10-1 inh inactive, PfHsp90 set2 inactive and NLRP3 yeast inh inactive.
Screening CC(=O)Nc1ccc(C(=O)N/N=C/c2cc(Br)cc(Br)c2O)cc1 returned tim23-1 inh inactive, TIM10 inh 51.5, tim10-1 inh inactive, PfHsp90 set2 inactive, NLRP3 yeast inh inactive and TIM10 conf 31.1.
For Cn1nnnc1NCc1cccc(Cl)c1Cl the results were tim23-1 inh inactive, TIM10 inh inactive, tim10-1 inh inactive, PfHsp90 set2 inactive and NLRP3 yeast inh inactive.
Screening CCOC(=O)CC1=NN(c2ccccc2)C(=O)/C1=C\c1ccc(OC)cc1OC returned tim23-1 inh inactive, TIM10 inh 48, tim10-1 inh inactive, PfHsp90 set2 inactive, NLRP3 yeast inh inactive and TIM10 conf inactive.
For O=C(COc1cccc2ccccc12)Nc1nc2ccccc2[nH]1 the results were tim23-1 inh inactive, TIM10 inh 41.2, tim10-1 inh inactive, PfHsp90 set2 inactive, NLRP3 yeast inh inactive and TIM10 conf inactive.
`CCOC(=O)c1c(C)[nH]c(C(=O)CN(C)CC(=O)Nc2ccccc2C(F)(F)F)c1C` gave tim23-1 inh inactive, TIM10 inh inactive, tim10-1 inh inactive, PfHsp90 set2 inactive and NLRP3 yeast inh inactive.
`O=C(Nc1ccc(-c2nc3cc(NC(=O)c4cccs4)ccc3o2)cc1)c1cccs1` gave tim23-1 inh inactive, TIM10 inh inactive, tim10-1 inh inactive and NLRP3 yeast inh inactive.
Screening C=CCn1c(SCC(=O)Nc2nccs2)nnc1-c1cc2cccc(OC)c2o1 returned tim23-1 inh inactive, TIM10 inh inactive, tim10-1 inh inactive, PfHsp90 set2 inactive and NLRP3 yeast inh inactive.
CSc1nc(-c2ccccc2)nn1C(=O)c1ccc(C)cc1 was read as tim23-1 inh inactive, TIM10 inh 42, tim10-1 inh inactive, PfHsp90 set2 inactive, NLRP3 yeast inh inactive and TIM10 conf 42.
`Cc1ccc(NC(=S)N/N=C2/CCCCc3ccccc32)cc1` gave tim23-1 inh inactive, TIM10 inh 45.0, tim10-1 inh inactive, PfHsp90 set2 inactive, NLRP3 yeast inh inactive and TIM10 conf 38.0.
Screening CC(C)(C)c1cc(O)c(C(C)(C)C)cc1O returned tim23-1 inh inactive, TIM10 inh 46.9, tim10-1 inh inactive, NLRP3 yeast inh inactive and TIM10 conf 42.0.
For O=C(Nc1ccc(N2CCN(C(=O)c3cccs3)CC2)cc1)c1ccccc1Cl the results were tim23-1 inh inactive, TIM10 inh inactive, tim10-1 inh inactive, PfHsp90 set2 inactive and NLRP3 yeast inh inactive.
CN(CC(=O)OCC(N)=O)S(=O)(=O)c1ccc(Cl)cc1 was read as tim23-1 inh inactive, TIM10 inh 40, tim10-1 inh inactive, PfHsp90 set2 inactive, NLRP3 yeast inh inactive and TIM10 conf inactive.

Bioassay records (PubChem)
